From PubChem BioAssay (Tox21)
Where “and” joins values, the source holds several entries; their conditions need not be identical. Equal entries are not always repeated. Records with an inconclusive call do not appear. Entries that show only a call come without a potency. Some structures have more than one record in an assay (separate samples or runs), and their calls can disagree. Calls of active or inactive are those of the source. Unless noted, the call rests on the fitted dose curve.

Tests used:
[1] = qHTS assay to identify small molecule antagonists of the sonic hedgehog signaling (Shh) pathway (AID 1259369); further: nearly all actives have a fitted effect of over 45% in size; further: potency means the concentration at half of the fitted maximal effect
In short: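 NIH/3T3-derived Gli1-Luc reporter cells plated 4 h, dosed with compound, then stimulated with conditioned medium for 24 h at 37 C. Firefly luciferase luminescence read after 30 min with detection reagent at room temperature.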

[2] = biological target: Estrogen receptor beta (Homo sapiens) (UniProt Q92731); assay: qHTS assay to identify small molecule agonists of the estrogen receptor beta (ER-beta) signaling pathway (AID 1259377; active means well fitted activation curve with a large enough effect in the signal ratio in the repeat runs, not every such curve was filed as active; the % refers to the signal ratio; further: potency means the concentration at half of the fitted maximal effect)
In short: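 Read-out: beta-lactamase FRET fluorescence. Cell line: ER-beta-UAS-bla HEK293T in 2% charcoal-stripped FBS. Exposure: 16 hr at 37C. Substrate step: 2 h at room temperature.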

[3] = biological target: Estrogen receptor beta (Homo sapiens) (UniProt Q92731); assay: qHTS assay to identify small molecule antagonists of the estrogen receptor beta (ER-beta) signaling pathway (AID 1259378; active means well fitted inhibition curve with a large enough effect in the signal ratio in the repeat runs, not every such curve was filed as active; the % refers to the signal ratio; further: potency means the concentration at half of the fitted maximal effect)
In short: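 ER-beta-UAS-bla HEK293T (GripTite) cells in 2% charcoal-stripped FBS medium were preincubated 6 hr at 37C, dosed with compound, then stimulated with 1 nM E2 (final) for 16 hr; beta-lactamase reporter read by B/G FRET fluorescence after 2 hr substrate loading.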

[4] = qHTS assay to identify small molecule agonists of the androgen receptor (AR) signaling pathway in the presence of an antagonist - cell viability counter screen (AID 1259379; active means well fitted curve in the direction sought with a large enough effect in the repeat runs; an effect the other way counts as inactive or inconclusive; further: nearly all actives have a fitted effect of over 25% in size; further: potency means the concentration at half of the fitted maximal effect)
In short: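 MDA-kb2 cells (MMTV-luciferase, AR/GR), 3,000/well, 5 h attachment, then 3.0 µM nilutamide (final) and compounds at 15 concentrations. Viability by CellTiter-Fluor fluorescence after 16 h at 37 °C, 0% CO2, in the reporter wells.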

[5] = qHTS assay to identify small molecule agonists of the estrogen receptor beta (ER-beta) signaling pathway - cell viability counter screen (AID 1259380; active means well fitted curve in the direction sought with a large enough effect in the repeat runs; an effect the other way counts as inactive or inconclusive; further: nearly all actives have a fitted effect of over 30% in size; further: potency means the concentration at half of the fitted maximal effect)
In short: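 ER-beta-UAS-bla HEK293T cells in medium with 2% charcoal-stripped FBS, pre-incubated 6 hr, then treated 16 hr at 37C. Cytotoxicity read in the same wells by CellTiter-Glo luminescence after 30 min at room temperature.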

[6] = qHTS assay to identify small molecule antagonists of the estrogen receptor beta (ER-beta) signaling pathway - cell viability counter screen (AID 1259382; active means well fitted curve in the direction sought with a large enough effect in the repeat runs; an effect the other way counts as inactive or inconclusive; further: nearly all actives have a fitted effect of over 55% in size; further: potency means the concentration at half of the fitted maximal effect)
In short: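 ER-beta-UAS-bla HEK293T cells in 2% charcoal-stripped FBS medium, treated with compound plus 1 nM 17-beta-estradiol for 16 h at 37C. Viability read by CellTiter-Glo luminescence after 30 min at room temperature in the same wells.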

[7] = biological target: Estrogen receptor (Homo sapiens) (UniProt P03372); assay: qHTS assay to identify small molecule agonists of the estrogen receptor alpha (ER-alpha) signaling pathway in the presence of an antagonist (AID 1259383); further: nearly all actives have a fitted effect of over 15% in size; further: potency means the concentration at half of the fitted maximal effect; on activation: top concentration of the series differs between compounds
In short: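 VM7Luc4E2 cells express endogenous full-length ER-alpha with an ERE-luciferase reporter and were hormone-deprived for 5 days. Compounds at 15 concentrations were added with 10.0nM ICI-182,780 for 22hr at 37C. Luminescence was read with ONE-Glo.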

[8] = qHTS assay to identify small molecule agonists or antagonists of the thyroid stimulating hormone receptor (TSHR) signaling pathway - wild type cell line counter screen (AID 1259384)
In short: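 Wild-type HEK293 cells were plated 18 h at 37 C/5% CO2, pin-dosed with compound plus Ro20-1724 medium, held 30 min at room temperature, then given cAMP-d2 and anti-cAMP-cryptate; fluorescence was read after 1 h. Fifteen concentrations, triplicate.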

[9] = biological target: Thyrotropin receptor (Homo sapiens) (UniProt P16473); assay: qHTS assay to identify small molecule antagonists of the thyroid stimulating hormone receptor (TSHR) signaling pathway (AID 1259385); further: nearly all actives have a fitted effect of over 20% in size
In short: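 TSHR-HEK293 cells were plated and held 18 h at 37C/5% CO2, then given compound plus Ro20-1724 and stimulated with TSH at 1.5 ng/mL final. After 30 min at room temperature, cAMP was detected with cAMP-d2/anti-cAMP-cryptate (1 h) by fluorescence.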

[10] = biological target: Androgen receptor (Homo sapiens) (UniProt P10275); assay: qHTS assay to identify small molecule agonists of the androgen receptor (AR) signaling pathway in the presence of an antagonist (AID 1259381); further: nearly all actives have a fitted effect of over 15% in size
In short: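 MDA-kb2 cells carrying MMTV-luciferase (AR/GR responsive), 3,000 cells/well, co-treated with 3.0 uM nilutamide final. Compounds at 15 concentrations, 16 hr at 37C without CO2. Luciferase luminescence read after 30 min with ONE-Glo.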

Sequence of Estrogen receptor (Homo sapiens) (P03372 whole entry, looked up): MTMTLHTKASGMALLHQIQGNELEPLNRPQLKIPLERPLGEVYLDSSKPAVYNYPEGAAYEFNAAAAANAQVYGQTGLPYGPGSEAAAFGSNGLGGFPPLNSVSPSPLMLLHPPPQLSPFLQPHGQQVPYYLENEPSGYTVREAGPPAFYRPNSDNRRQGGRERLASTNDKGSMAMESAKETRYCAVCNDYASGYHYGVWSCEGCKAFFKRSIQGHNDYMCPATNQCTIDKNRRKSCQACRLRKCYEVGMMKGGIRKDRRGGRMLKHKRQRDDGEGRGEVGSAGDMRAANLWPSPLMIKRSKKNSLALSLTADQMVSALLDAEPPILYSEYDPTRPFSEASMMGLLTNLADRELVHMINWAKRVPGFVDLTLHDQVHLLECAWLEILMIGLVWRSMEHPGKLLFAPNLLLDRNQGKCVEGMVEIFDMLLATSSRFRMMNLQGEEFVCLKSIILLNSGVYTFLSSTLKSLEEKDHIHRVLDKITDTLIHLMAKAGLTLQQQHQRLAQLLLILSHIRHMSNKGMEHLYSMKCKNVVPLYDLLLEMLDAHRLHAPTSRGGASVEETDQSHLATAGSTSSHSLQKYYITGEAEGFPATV
Sequence of Androgen receptor (Homo sapiens) (P10275 whole entry, looked up): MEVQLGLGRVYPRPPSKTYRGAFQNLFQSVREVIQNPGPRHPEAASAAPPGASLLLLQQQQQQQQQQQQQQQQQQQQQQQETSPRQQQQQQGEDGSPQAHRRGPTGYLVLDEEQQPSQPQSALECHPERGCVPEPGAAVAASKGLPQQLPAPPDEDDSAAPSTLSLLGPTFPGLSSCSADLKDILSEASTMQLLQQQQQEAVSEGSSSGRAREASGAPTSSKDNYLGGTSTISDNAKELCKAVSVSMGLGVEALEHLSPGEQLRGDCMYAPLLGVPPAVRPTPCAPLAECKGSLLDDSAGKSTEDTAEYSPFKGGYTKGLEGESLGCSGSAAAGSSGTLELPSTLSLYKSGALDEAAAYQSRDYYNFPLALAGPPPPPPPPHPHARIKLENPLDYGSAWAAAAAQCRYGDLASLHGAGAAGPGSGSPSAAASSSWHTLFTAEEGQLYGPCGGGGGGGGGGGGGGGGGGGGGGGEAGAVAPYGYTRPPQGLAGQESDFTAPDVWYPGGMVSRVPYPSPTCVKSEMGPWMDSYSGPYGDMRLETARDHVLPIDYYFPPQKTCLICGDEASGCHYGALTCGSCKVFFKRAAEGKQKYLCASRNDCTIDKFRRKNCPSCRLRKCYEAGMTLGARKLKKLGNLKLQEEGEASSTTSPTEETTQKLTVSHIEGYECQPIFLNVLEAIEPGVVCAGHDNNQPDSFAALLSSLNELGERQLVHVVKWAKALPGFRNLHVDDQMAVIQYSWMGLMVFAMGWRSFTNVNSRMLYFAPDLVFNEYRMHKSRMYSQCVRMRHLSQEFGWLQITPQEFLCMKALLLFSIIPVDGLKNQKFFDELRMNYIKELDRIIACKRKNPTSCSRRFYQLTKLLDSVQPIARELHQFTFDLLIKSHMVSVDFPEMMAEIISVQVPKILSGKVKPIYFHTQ
Sequence of Thyrotropin receptor (Homo sapiens) (P16473 whole entry, looked up): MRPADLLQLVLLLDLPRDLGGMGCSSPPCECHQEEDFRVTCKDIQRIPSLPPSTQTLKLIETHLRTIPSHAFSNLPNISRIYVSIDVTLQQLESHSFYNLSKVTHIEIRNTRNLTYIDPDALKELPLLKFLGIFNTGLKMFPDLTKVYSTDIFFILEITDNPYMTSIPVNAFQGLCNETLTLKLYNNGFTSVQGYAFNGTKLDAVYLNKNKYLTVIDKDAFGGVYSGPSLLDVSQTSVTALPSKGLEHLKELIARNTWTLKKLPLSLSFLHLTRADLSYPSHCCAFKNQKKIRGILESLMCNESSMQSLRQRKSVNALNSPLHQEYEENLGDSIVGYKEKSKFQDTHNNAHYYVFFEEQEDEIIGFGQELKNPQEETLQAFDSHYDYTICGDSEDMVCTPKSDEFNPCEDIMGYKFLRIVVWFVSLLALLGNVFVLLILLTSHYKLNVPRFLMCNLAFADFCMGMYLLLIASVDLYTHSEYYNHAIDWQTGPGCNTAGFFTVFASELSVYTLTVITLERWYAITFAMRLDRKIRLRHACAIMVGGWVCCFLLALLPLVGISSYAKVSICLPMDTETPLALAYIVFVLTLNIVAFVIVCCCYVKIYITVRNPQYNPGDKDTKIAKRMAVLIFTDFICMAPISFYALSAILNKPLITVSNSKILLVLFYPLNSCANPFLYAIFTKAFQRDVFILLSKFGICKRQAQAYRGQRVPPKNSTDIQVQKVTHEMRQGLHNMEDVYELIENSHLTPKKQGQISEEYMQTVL
Sequence of Estrogen receptor beta (Homo sapiens) (Q92731 whole entry, looked up): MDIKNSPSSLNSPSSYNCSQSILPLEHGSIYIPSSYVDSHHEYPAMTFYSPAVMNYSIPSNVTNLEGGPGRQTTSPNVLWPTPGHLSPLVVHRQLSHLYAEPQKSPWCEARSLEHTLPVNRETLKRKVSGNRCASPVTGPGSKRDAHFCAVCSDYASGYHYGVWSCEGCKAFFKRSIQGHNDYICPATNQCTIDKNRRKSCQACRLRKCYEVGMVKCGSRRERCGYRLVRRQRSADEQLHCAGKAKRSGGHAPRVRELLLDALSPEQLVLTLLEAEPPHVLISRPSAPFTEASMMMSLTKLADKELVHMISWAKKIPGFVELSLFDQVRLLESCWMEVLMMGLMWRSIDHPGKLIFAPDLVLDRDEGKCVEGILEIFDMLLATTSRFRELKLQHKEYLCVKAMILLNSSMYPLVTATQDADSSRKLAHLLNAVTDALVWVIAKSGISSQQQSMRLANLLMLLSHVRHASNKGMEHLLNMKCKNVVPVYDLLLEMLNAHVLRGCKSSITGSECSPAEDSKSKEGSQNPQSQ

| SMILES | Potency [1] | Potency [2] | Potency [3] | Potency [4] | Potency [5] | Potency [6] | Potency [7] | Potency [8] | Potency [9] | Potency [10] |
| --- | --- | --- | --- | --- | --- | --- | --- | --- | --- | --- |
| Nc1ccccc1-c1ccccc1 | inactive | inactive | inactive | inactive | 48.3 µM (active) | inactive | inactive | inactive | inactive |  |
| CN1[C@@H]2CC[C@H]1CC(O)C2 (stereo partly drawn) | inactive | inactive | inactive | inactive | inactive | inactive | inactive |  |  |  |
| C=CC(=C)C | inactive | inactive | inactive | inactive | inactive | inactive | inactive | inactive | inactive |  |
| Brc1cccc(-c2ccccc2)c1 | inactive | inactive | inactive | inactive | inactive | inactive | inactive |  |  |  |
| CNC(=O)/C=C(\C)OP(=O)(OC)OC | inactive | inactive | inactive | inactive | inactive | inactive | inactive |  | inactive |  |
| CCN(CC)CCN1C(=O)CN=C(c2ccccc2F)c2cc(Cl)ccc21 | inactive | inactive | inactive | inactive | inactive | inactive | inactive | inactive | inactive |  |
| O=C(O)CCCCCCNC1c2ccccc2CCc2ccccc21 | inactive | inactive | inactive | inactive | inactive | inactive | inactive | inactive | inactive |  |
| CCCCCCCCCCCCCCn1cc[n+](C)c1 | 122 nM (active) and 42.8 nM (active) | inactive | inactive | 7.71 µM (active) and 1.7 µM (active) | 30.7 µM (active) and 60.4 µM (active) | 34.4 µM (active) and 34 µM (active) and inactive | inactive | inactive |  |  |
| CC(C)C(Br)C(=O)NC(N)=O (stereo not drawn) | inactive | inactive | inactive | inactive | inactive | inactive | inactive | inactive | inactive |  |
| CC(C)=CC1C(C(=O)OC(C#N)c2cccc(Oc3ccccc3)c2)C1(C)C (stereo not drawn) | inactive | inactive | inactive | inactive | inactive | inactive |  | inactive | inactive | inactive |
| ClC(Cl)C(Cl)(Cl)Cl | inactive | inactive | inactive | inactive | inactive | inactive | inactive | inactive | inactive |  |
| CN(C)c1ccc(N)cc1 | 13.4 µM (active) | inactive | 23.7 µM (active) | 59.6 µM (active) | 11.9 µM (active) |  | inactive |  |  | inactive |
| [O-][Cl+3]([O-])([O-])O | inactive | inactive | inactive | inactive | inactive | inactive |  |  |  |  |
| ClSC(Cl)(Cl)Cl | inactive | inactive | inactive | inactive | inactive | inactive | inactive | inactive | inactive |  |
| O=NN(CCO)CCO | inactive | inactive | inactive | inactive | inactive | inactive | inactive | inactive | inactive | inactive |
| CC(Cc1ccc(OCC(=O)O)cc1)NCC(O)c1csc(C(F)(F)F)n1 (stereo not drawn) | inactive | inactive | inactive | inactive | inactive | inactive | inactive | inactive | inactive |  |
| NC(=O)C(Cl)Cl | inactive | inactive | inactive | inactive | inactive | inactive |  |  |  |  |
| CC(=O)C(Cl)C(=O)N(C)C (stereo not drawn) | inactive | inactive | inactive | inactive | inactive | inactive | inactive | inactive | inactive |  |
| CC(C)N(C(=O)CCl)c1ccccc1 | 12.2 µM (active) and 9.69 µM (active) | inactive | 9.69 µM (active) | 54.5 µM (active) | 54.5 µM (active) and 27.3 µM (active) |  | inactive | inactive | inactive | inactive |
| CC1(C)[C@H](/C=C2\CCSC2=O)[C@@H]1C(=O)OCc1coc(Cc2ccccc2)c1 | 12.2 µM (active) | inactive | inactive | inactive | inactive | inactive | inactive | inactive |  |  |
| CC(Cl)CCl (stereo not drawn) | inactive | inactive | inactive | inactive | inactive | inactive | inactive | inactive | inactive |  |
| CN/C(=N\[N+](=O)[O-])NCc1cnc(Cl)s1 | inactive | inactive | inactive | inactive | inactive | inactive | inactive |  |  |  |
| CCCCc1ccccc1 | inactive | inactive | inactive | inactive | inactive | inactive | inactive | inactive | inactive |  |
| COc1ccc(Cc2nccc3cc(OC)c(OC)cc23)cc1OC | 1.88 µM (active) | inactive | inactive | 18.8 µM (active) | inactive | inactive |  | inactive | inactive | inactive |

| SMILES | Potency [1] | Potency [2] | Potency [3] | Potency [4] | Potency [5] | Potency [6] | Potency [7] | Potency [8] | Potency [9] | Potency [10] |
| --- | --- | --- | --- | --- | --- | --- | --- | --- | --- | --- |
| Nc1nc(N)nc(Cl)n1 | inactive | inactive | inactive | inactive | inactive | inactive | inactive |  | inactive |  |
| CCC(C)Nc1c([N+](=O)[O-])cc(C(C)(C)C)cc1[N+](=O)[O-] (stereo not drawn) | inactive | inactive | inactive | inactive | inactive | inactive | inactive | inactive |  |  |
| O=C(NC(=O)c1ccccc1Cl)Nc1ccc(OC(F)(F)F)cc1 | inactive | inactive | inactive | inactive | inactive | inactive |  | inactive | inactive | inactive |
| COP(=S)(NC(C)C)Oc1ccc(C)cc1[N+](=O)[O-] (stereo not drawn) | inactive | inactive | 30.6 µM (active) | inactive | inactive | inactive | inactive | inactive | inactive |  |
| CNC(=O)CSP(=O)(OC)OC | inactive | inactive | inactive | inactive | inactive | inactive | inactive | inactive | inactive |  |
| C#CCO | inactive | inactive | inactive | inactive | inactive | inactive | inactive | inactive |  |  |
| O=C(Cl)c1ccccc1F | inactive | inactive | inactive | inactive | inactive | inactive | inactive | inactive | inactive |  |
| O=[N+]([O-])c1ccccc1-c1ccccc1 | inactive | inactive | inactive | inactive | inactive | inactive | inactive | inactive |  |  |
| CCOC(=O)Cc1ccccc1 | inactive | inactive | inactive | inactive | inactive | inactive | inactive | inactive | inactive | inactive |
| CCNc1nc(NC(C)C(C)C)nc(SC)n1 (stereo not drawn) | 4.86 µM (active) | inactive | inactive | inactive | inactive | inactive | inactive |  |  |  |
| O=S(=O)(O)F | inactive | inactive | inactive | inactive | inactive | inactive | inactive | inactive | inactive |  |
| COc1ccc2c(c1OC)C(=O)O[C@@H]2[C@H]1c2cc3c(cc2CCN1C)OCO3 | inactive | inactive | inactive | inactive | inactive |  |  |  | inactive | inactive |
| C=Cc1cccc(CCl)c1 | inactive | inactive | inactive | inactive | inactive | inactive | inactive | inactive | inactive |  |
| COc1cnc(OC)n2nc(NS(=O)(=O)c3c(OCC(F)F)cccc3C(F)(F)F)nc12 | inactive | inactive | inactive | inactive | inactive | inactive | inactive |  | inactive |  |
| CC1(C)C(C=C(Cl)Cl)C1C(=O)OC(C#N)c1ccc(F)c(Oc2ccccc2)c1 (stereo not drawn) | inactive | inactive | inactive | inactive | inactive | inactive | inactive | inactive | inactive |  |
| CC[C@]1(O)CC[C@H]2[C@@H]3CCC4=CCCC[C@@H]4[C@H]3CC[C@@]21C | 13.3 µM (active) | 0.0067 µM (active) |  | inactive |  | inactive | 0.0019 µM (active) | inactive | inactive |  |
| CCOP(=S)(NC(C)C)Oc1ccccc1C(=O)OC(C)C (stereo not drawn) | inactive | inactive |  |  | 3.86 µM (active) |  | inactive | inactive |  |  |
| N#Cc1c2ccccc2cc2ccccc12 | inactive | 21.6 µM (active) |  |  | inactive | inactive | inactive | inactive | inactive | inactive |
| Oc1cccc(Cl)c1Cl | inactive |  | inactive | inactive |  |  | inactive | inactive | inactive |  |
| [Cl-].[Cl-].[Cl-].[Yb+3] | inactive |  |  | inactive |  |  |  |  |  |  |
| CCN(CC)Cc1nccn1-c1ccc([N+](=O)[O-])cc1C(=O)c1ccccc1Cl | inactive | inactive |  | inactive | inactive | inactive |  | inactive | inactive |  |
| Cc1c([N+](=O)[O-])cc2c(c1[N+](=O)[O-])C(C)(C)CC2(C)C | inactive | inactive |  | inactive | inactive | inactive | inactive | inactive | inactive |  |
| CCn1cc[n+](C)c1 (tested in a mixture with another compound) | inactive |  |  | inactive | inactive |  |  |  |  |  |
